Only some compounds are listed: those with a hit (about 5.7% of all), similar ones and a draw of the others.
GLP1R inv ag – qHTS of GLP-1 Receptor Inverse Agonists (Inhibition Mode); Glucagon-like peptide 1 receptor (Homo sapiens), P43220; HEK293 GLP-1R CRE-luciferase, luminescence, 24 h; GLP-1R form is constitutively active; Potency, µM (highest dose often 38.3 µM), hits mostly inhibitors; 410,000 tested, 1.6% active; note: nearly all actives have a fitted effect of over 55% in size
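GLP-1R inverse agonism mode: basal reporter luminescence in engineered HEK293 cells measured after one day of compound exposure at 37 deg C, with a 12 min room-temperature detection step.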
GLP1R cytotox – qHTS of GLP-1 Receptor Inverse Agonists: Cytotox Screen. HEK293 cAMP-luciferase reporter cells, luminescence, 24 h. Potency, µM (doses to about 38.3 µM), hits mostly inhibitors. 410,000 tested, 0.13% active;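 note: loss of luciferase light is scored as toxicity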
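Compound-treated cells are incubated 24 hr at 37 deg C under 5% CO2 after a 12 hour attachment period, then luciferase detection reagent is added and luminescence is measured following 12 min at room temperature; lowered signal indicates toxicity.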
DRD3 agonist – qHTS of D3 Dopamine Receptor Agonist: qHTS. 410,000 tested, 0.58% active. D3R DiscoveRx beta-arrestin cells, luminescence, 90 min. AID 652048, 2013. max activation, %. D(3) dopamine receptor (Homo sapiens), P35462; in the data active = max activation above about 30%
Target sequence (P35462 whole entry, looked up): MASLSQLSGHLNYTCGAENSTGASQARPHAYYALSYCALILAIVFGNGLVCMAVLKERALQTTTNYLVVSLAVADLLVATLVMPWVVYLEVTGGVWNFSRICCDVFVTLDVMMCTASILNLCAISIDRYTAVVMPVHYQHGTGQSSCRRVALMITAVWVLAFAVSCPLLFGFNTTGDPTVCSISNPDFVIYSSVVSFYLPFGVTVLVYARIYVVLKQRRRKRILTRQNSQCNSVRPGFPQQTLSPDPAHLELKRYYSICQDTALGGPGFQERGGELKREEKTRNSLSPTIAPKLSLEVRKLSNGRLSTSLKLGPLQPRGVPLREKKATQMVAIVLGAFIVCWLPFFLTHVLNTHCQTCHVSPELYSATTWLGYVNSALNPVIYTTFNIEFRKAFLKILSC
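Agonist mode: compounds and dopamine controls were applied to plated cells for 90 min at 37 degrees C after an overnight attachment at 1500 cells/well. Luminescent read-out followed 30 - 60 minutes at room temperature with DiscoveRx detection reagent.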
DRD3 antagonist – qHTS of D3 Dopamine Receptor Antagonist: qHTS. D3R cells, DiscoveRx beta-arrestin luminescence, antagonist mode; stronger effect = lower value. D(3) dopamine receptor (Homo sapiens), P35462. max response, negative = inhibition, %. 360,000 tested, 2.5% active. AID 652054, 2013; in the data active = max response below about -50%; inconclusive = no clear call, values can overlap the other calls
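Cells plated overnight at 1500 cells/well, then exposed to library compounds with dopamine controls for 90 minutes at 37 degrees C. DiscoveRx reagent added for 30–60 minutes at room temperature; luminescence read, quantitative HTS format.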
ClpP mod – qHTS Assay for Activators of ClpP; ATP-dependent Clp protease proteolytic subunit (Bacillus subtilis (strain 168)), P80244; purified B. subtilis ClpP, FRET peptide cleavage, 20 min; Potency, µM (titrated, usually from 57.5 µM); 340,000 tested, 1.9% active; AID 651965, 2013; active = well fitted falling curve with a large enough effect; inconclusive = small, poorly fitted or top-dose-only effect; inactive = no such curve, though single readings can be large or run the other way; note: the source files actives as falling curves though it sought activators and does not explain the sign; nearly all actives have a fitted effect of over 65% in size
Target sequence (P80244 whole entry, looked up): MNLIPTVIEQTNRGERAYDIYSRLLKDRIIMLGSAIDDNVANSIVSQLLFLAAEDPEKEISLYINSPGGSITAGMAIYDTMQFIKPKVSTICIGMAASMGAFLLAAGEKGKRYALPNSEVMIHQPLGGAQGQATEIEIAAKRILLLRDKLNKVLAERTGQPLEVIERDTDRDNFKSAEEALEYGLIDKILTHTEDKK
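Buffer: 100 mM Tris/HCl pH8, 100 mM KCl, 0.05% low protease BSA, 2.5% glycerol, 0.01% Tween-20. ClpP 10 microg/mL final; 20 min RT; delta FRET normalized to ADEP and DMSO controls.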
GLP-1R agonist – qHTS of GLP-1 Receptor Agonists; Glucagon-like peptide 1 receptor (Homo sapiens), P43220; HEK293 GLP-1R CRE-luciferase, luminescence, 4-6 h; cells express a hypersensitive GLP-1R form; Potency, µM (top dose mostly 45.6 µM), most hits filed as activators; 380,000 tested, 0.007% active; AID 624172, 2012
Hits are given with their value. Unless noted, calls come from the whole dose curve; as a rule, active = well fitted curve in the direction sought with a large enough effect; inconclusive = small, poorly fitted or top-dose-only effect, or another doubt; inactive = no such curve, though single readings can be large; an effect the other way counts as inactive or inconclusive.

What do the screens show for `O=C(Nc1cccc(C(F)(F)F)c1)c1cc2nc(-c3ccc4c(c3)OCO4)cc(C(F)(F)F)n2n1`?
GLP1R inv ag: inactive; GLP1R cytotox: inactive; DRD3 agonist: inactive; ClpP mod: inactive

How did Cc1cccc(Cn2cc(C(=O)Nc3cc(F)ccc3F)ccc2=O)c1 do in these assays?
GLP1R inv ag: inactive; GLP1R cytotox: inactive; DRD3 agonist: inactive; ClpP mod: inactive; GLP-1R agonist: inactive

What do the screens show for `CC(=O)Nc1ccc(S(=O)(=O)NCc2cn3c(C)csc3n2)cc1`?
GLP1R inv ag: inactive; GLP1R cytotox: inactive; DRD3 agonist: inactive; DRD3 antagonist: -69; ClpP mod: inactive; GLP-1R agonist: inactive

Results for O=C(NC1CCN(Cc2ccc(F)cc2)CC1)c1ccccc1 ?
GLP1R inv ag: inactive; GLP1R cytotox: inactive; DRD3 agonist: inactive; DRD3 antagonist: -72.4; ClpP mod: inactive; GLP-1R agonist: inactive

How did Cc1cccc2c(=O)n3c(cc12)-c1[nH]c2ccccc2c1CC3 do in these assays?
GLP1R inv ag: inactive; GLP1R cytotox: inactive; DRD3 agonist: inactive; DRD3 antagonist: inactive; ClpP mod: 14.1µM; GLP-1R agonist: inactive

How did CC(C)NC(=O)c1ccc(-n2c(-c3ccccc3)cc3c2CCCCC3)cc1 do in these assays?
GLP1R inv ag: inactive; GLP1R cytotox: inactive; DRD3 agonist: inactive; ClpP mod: inactive

What do the screens show for `COc1ccc(-c2oc3ccc(-c4ccc5c(c4)OCO5)cc3c2C#CC2(O)CCCCC2)cc1`?
GLP1R inv ag: inactive; GLP1R cytotox: inactive; DRD3 agonist: inactive; DRD3 antagonist: inactive; ClpP mod: inactive; GLP-1R agonist: inactive

What do the screens show for `CC(C1CC2CCC1C2)n1c(-c2cccs2)n[nH]c1=S` (stereo unspecified)?
GLP1R inv ag: 5.01µM; GLP1R cytotox: inactive; DRD3 agonist: inactive; DRD3 antagonist: inactive; GLP-1R agonist: inactive

How did N#Cc1c(NC(=O)CCN2C(=O)c3ccccc3C2=O)oc(-c2ccccc2)c1-c1ccccc1 do in these assays?
GLP1R inv ag: inconclusive; GLP1R cytotox: inactive; DRD3 agonist: inactive; DRD3 antagonist: -85.3; ClpP mod: inactive; GLP-1R agonist: inactive

What do the screens show for `Cn1c(=O)c2cc(NC(=O)OCCF)ccc2n1Cc1cccc(C(F)(F)F)c1`?
GLP1R inv ag: inactive; GLP1R cytotox: inactive; DRD3 agonist: inactive; DRD3 antagonist: inactive; ClpP mod: inactive; GLP-1R agonist: inactive

What do the screens show for `CC(/C=C1\SC(=S)N(CCC(=O)Nc2cccc(C(=O)O)c2)C1=O)=C\c1ccccc1`?
GLP1R inv ag: inactive; GLP1R cytotox: inactive; DRD3 agonist: inactive; DRD3 antagonist: inactive; GLP-1R agonist: inactive

What do the screens show for `COc1ccc(Nc2nc(N)c(C(=O)c3ccc(OC)cc3)s2)cc1`?
GLP1R inv ag: inconclusive; GLP1R cytotox: inactive; DRD3 agonist: inactive; DRD3 antagonist: inactive; GLP-1R agonist: inactive

How did CCn1c(CC2C(=O)N(C)c3ccccc32)nc2ccccc2c1=O (stereo unspecified) do in these assays?
GLP1R inv ag: inactive; GLP1R cytotox: inactive; DRD3 agonist: inactive; ClpP mod: inactive

How did Cc1ccc(Cl)cc1NC(=O)CSC(N)=O do in these assays?
GLP1R inv ag: inactive; GLP1R cytotox: inactive; DRD3 agonist: inactive; DRD3 antagonist: -67.9; ClpP mod: inactive; GLP-1R agonist: inactive

Results for Cc1ccccc1NC(=O)c1cc(S(=O)(=O)c2ccccc2)ccc1Cl ?
GLP1R inv ag: inconclusive; GLP1R cytotox: inactive; DRD3 agonist: inactive; DRD3 antagonist: -51.7; ClpP mod: inactive; GLP-1R agonist: inactive

Results for CCNc1nc(NC(C)C)nc(SCCOc2ccc(C)cc2)n1 ?
GLP1R inv ag: 7.9µM; GLP1R cytotox: inactive; DRD3 agonist: inactive; DRD3 antagonist: inactive; ClpP mod: inactive; GLP-1R agonist: inactive

What do the screens show for `CC1(C(=O)NS(=O)(=O)c2cccs2)CCN1C(=O)CC1CC1` (stereo unspecified)?
GLP1R inv ag: inactive; GLP1R cytotox: inactive; DRD3 agonist: inactive; DRD3 antagonist: inactive; ClpP mod: inactive; GLP-1R agonist: inactive

How did Cn1c2ccccc2c2cc([N+](=O)[O-])ccc21 do in these assays?
GLP1R inv ag: inactive; GLP1R cytotox: inactive; DRD3 agonist: inactive; DRD3 antagonist: inactive; ClpP mod: inactive; GLP-1R agonist: inactive

How did COc1ccccc1-c1nc(C(N)=O)c2[nH]c(=O)n(-c3cccc(C)c3)c2n1 do in these assays?
GLP1R inv ag: inactive; GLP1R cytotox: inactive; DRD3 agonist: inactive; DRD3 antagonist: inconclusive; ClpP mod: 20µM; GLP-1R agonist: inactive

Results for O=C(Cn1sc2ccccc2c1=O)Nc1ccc(F)cc1 ?
GLP1R inv ag: inconclusive; GLP1R cytotox: inactive; DRD3 agonist: inactive; DRD3 antagonist: -77.5; ClpP mod: inactive; GLP-1R agonist: inactive

What do the screens show for `Cc1ccc(OCCSc2nc(N)cc(N)n2)cc1`?
GLP1R inv ag: inactive; GLP1R cytotox: inactive; DRD3 agonist: inactive; DRD3 antagonist: inactive; GLP-1R agonist: inactive

What do the screens show for `Cc1cc(C)cc(C(O)c2ncc(-c3ccc(Cl)cc3)[nH]2)c1` (stereo unspecified)?
GLP1R inv ag: 12.6µM; GLP1R cytotox: inactive; DRD3 agonist: inactive; DRD3 antagonist: inactive; ClpP mod: inactive; GLP-1R agonist: inactive

What do the screens show for `CC(=O)N(/N=C/c1ccc([N+](=O)[O-])o1)c1nc2ccccc2c(=O)n1-c1ccccc1`?
GLP1R inv ag: inactive; GLP1R cytotox: inactive; DRD3 agonist: inactive; DRD3 antagonist: -54; ClpP mod: inactive; GLP-1R agonist: inactive

What do the screens show for `C=CCOc1cccc(C2C(C(=O)c3ccc(C)o3)=C(O)C(=O)N2CCN(C)C)c1` (stereo unspecified)?
GLP1R inv ag: inactive; GLP1R cytotox: inactive; DRD3 agonist: inactive; DRD3 antagonist: -63.5; ClpP mod: inactive; GLP-1R agonist: inactive

Results for COC(=O)c1cc2c(=O)n3ccccc3nc2n(Cc2cccnc2)c1=N ?
GLP1R inv ag: inactive; GLP1R cytotox: inactive; DRD3 agonist: inactive; DRD3 antagonist: inactive; ClpP mod: 6.31µM; GLP-1R agonist: inactive

How did COc1ccc(NC(=O)C2CCC(CNS(=O)(=O)c3cccc4nsnc34)CC2)cc1OC (stereo unspecified) do in these assays?
GLP1R inv ag: inactive; GLP1R cytotox: inactive; DRD3 agonist: inactive; ClpP mod: inactive
